These results are taken from ChEMBL document CHEMBL3988442, “University of Dundee, Small-Polar-MMV Screening Library” (2021).

Holding throughout (design): scale not given: direction of the effect not stated beside the values
The target in assay [1] is Protein translocase subunit SecA (Escherichia coli (strain K12)) (UniProt P10408). The assay is described as follows: Assay to Identify E. coli SecA ATPase Inhibitors. In kind it is functional. The conditions noted are these: 30 µM.
The target in assay [2] is T1, Ubiquitin-activating enzyme e1, putative (Leishmania donovani (strain BPK282A1)) (UniProt E9BSI1).
T1 sequence (whole entry): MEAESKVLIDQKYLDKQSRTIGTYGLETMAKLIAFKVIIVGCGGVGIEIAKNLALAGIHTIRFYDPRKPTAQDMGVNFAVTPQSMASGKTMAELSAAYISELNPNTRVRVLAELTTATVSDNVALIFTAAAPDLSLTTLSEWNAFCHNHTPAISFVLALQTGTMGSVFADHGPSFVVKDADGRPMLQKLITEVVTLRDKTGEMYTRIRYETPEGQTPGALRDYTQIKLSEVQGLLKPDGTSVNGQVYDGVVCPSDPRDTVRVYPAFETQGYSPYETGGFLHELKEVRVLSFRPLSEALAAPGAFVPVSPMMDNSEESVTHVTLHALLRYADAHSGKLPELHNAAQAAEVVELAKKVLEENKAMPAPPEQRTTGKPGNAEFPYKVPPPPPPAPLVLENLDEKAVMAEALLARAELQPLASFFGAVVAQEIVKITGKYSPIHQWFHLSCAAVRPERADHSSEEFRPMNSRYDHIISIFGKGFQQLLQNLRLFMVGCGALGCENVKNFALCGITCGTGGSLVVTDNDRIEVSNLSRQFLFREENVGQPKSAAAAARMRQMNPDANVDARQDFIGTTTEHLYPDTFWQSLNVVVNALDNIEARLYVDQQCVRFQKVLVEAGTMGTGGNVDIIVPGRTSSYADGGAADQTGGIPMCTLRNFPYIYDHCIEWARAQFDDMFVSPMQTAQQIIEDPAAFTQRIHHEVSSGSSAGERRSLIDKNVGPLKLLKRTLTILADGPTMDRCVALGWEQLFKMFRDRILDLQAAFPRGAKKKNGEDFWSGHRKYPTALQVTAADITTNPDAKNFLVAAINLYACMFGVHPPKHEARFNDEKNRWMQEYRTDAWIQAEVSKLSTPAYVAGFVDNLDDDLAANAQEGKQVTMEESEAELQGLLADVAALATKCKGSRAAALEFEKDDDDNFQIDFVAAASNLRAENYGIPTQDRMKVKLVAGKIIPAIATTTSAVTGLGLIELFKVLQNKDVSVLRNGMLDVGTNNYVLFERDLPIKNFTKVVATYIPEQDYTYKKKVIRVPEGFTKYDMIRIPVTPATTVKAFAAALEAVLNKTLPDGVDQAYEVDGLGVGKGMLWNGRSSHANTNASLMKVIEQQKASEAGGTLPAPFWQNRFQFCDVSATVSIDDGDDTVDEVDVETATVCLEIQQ
The assay is described as follows: Leishmania donovani Ubiquitin Activating Enzyme (LdE1). In kind it is functional. Particulars: 30 µM.

In assay [3] the target is AMP-activated protein kinase, AMPK (Homo sapiens) (UniProt P54646+O43741+P54619+Q9UGJ0+Q9Y478+Q13131+Q9UGI9). The assay is described as follows: AMP-dependent Kinase enzyme assay. An in vitro enzyme assay that detects ADP turnover that is directly proportional to AMPK activity. This uses naive AMPK that is activated during the assay with MK-8722. In kind it is functional. Particulars: 30 µM.

Assay [4] deals with Sialic acid-binding Ig-like lectin 9 (Homo sapiens) (UniProt Q9Y336). Nature of the assay: Hs-Siglec9 ALPHAscreen SOP 20170721. Particulars: 10 µM. On the technique in general: Alpha assays give light when donor and acceptor beads are brought close together.
Chain of Sialic acid-binding Ig-like lectin 9 (Homo sapiens) (Q9Y336 whole entry): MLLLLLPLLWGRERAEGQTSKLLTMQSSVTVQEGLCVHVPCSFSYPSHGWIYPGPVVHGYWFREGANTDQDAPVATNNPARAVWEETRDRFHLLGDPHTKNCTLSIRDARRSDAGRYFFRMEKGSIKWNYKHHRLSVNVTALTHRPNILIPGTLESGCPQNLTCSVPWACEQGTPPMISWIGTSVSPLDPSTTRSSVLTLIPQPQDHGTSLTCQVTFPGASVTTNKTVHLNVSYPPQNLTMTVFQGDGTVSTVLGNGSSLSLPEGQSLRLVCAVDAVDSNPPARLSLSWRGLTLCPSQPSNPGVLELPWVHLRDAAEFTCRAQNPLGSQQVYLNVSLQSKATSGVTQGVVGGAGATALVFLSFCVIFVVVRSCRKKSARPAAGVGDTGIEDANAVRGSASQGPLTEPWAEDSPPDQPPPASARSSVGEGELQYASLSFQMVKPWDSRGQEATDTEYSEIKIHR
The test system of a further assay is Trypanosoma cruzi. Nature of the assay: Trypanosoma cruzi phosphomannomutase and mannose-1-phosphate guanylyltransferase assay. It counts as functional. The conditions noted are these: 10 µM.
The target of assay [5] is T2, Arginase-2, mitochondrial (Homo sapiens) (UniProt P78540).
T2 sequence (whole entry): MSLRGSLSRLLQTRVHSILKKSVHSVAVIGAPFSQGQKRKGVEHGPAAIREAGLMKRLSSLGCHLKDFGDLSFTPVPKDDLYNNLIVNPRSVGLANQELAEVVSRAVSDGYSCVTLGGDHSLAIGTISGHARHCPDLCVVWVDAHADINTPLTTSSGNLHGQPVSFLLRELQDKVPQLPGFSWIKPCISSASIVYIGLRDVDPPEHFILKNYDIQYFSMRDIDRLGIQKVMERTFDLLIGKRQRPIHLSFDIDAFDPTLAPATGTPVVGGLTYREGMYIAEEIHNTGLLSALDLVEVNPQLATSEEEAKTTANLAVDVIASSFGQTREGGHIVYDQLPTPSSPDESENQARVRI
The assay is described as follows: in vitro enzyme assay to detect the production of urea directly proportional to the activity of Arginase II. Further: in the data most compounds retested in dose-response had high values. In kind it is functional. Particulars: 33.3 µM.

Assay [6] addresses T3, Proteasome subunit beta (Trypanosoma cruzi) (UniProt O96673).
T3 sequence (whole entry): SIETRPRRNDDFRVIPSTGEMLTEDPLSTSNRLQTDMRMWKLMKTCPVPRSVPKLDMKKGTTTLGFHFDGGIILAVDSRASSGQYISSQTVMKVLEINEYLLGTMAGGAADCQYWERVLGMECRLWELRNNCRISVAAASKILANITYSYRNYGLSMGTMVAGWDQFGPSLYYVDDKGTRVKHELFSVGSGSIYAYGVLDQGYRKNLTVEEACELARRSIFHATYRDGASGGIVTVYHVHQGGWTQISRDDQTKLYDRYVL
Nature of the assay: Trypanosoma cruzi proteasome chymotrypsin-like activity (TcProtChymo) assay. Further: in the data most compounds retested in dose-response had high values. The conditions noted are these: 9.37 µM. In kind it is functional.

Another assay is filed under the species Homo sapiens. The assay is described as follows: To identify inhibition of the IFN signalling (Jak-Stat) pathway via expression of an eGFP reporter gene under the control of an IFN-stimulated response element (ISRE) containing MxA promoter. It counts as functional. The conditions noted are these: 30 µM. In general terms: A reporter such as luciferase makes a cellular process visible.

The target of assay [7] is T4, Tyrosyl-tRNA synthetase, putative (Trypanosoma cruzi (strain CL Brener)) (UniProt Q4DSP6).
T4 sequence (whole entry): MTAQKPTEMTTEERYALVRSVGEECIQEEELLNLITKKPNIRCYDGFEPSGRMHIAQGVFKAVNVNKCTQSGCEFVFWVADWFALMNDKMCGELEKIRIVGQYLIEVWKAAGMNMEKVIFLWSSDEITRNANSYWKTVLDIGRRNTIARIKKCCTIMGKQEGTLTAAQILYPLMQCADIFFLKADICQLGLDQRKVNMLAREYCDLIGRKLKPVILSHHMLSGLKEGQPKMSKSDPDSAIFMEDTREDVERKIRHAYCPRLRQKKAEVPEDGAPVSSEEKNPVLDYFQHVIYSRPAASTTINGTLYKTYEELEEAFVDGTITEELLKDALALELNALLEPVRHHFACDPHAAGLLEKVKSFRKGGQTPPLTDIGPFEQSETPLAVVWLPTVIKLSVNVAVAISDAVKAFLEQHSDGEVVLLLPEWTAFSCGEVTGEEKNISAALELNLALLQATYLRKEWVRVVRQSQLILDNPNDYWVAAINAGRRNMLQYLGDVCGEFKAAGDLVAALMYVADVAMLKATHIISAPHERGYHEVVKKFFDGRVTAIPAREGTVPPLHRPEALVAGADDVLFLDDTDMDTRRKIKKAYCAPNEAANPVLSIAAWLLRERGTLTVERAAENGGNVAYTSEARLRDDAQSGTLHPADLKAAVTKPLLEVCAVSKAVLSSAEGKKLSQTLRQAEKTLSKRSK
The assay is described as follows: Trypanosoma cruzi tyrosyl tRNA synthetase (TcYRS) _High Tyrosine SOP. Further: in the data most compounds retested in dose-response had high values. The conditions noted are these: 30 µM. It counts as functional.

In assay [8] the target is T4, Tyrosyl-tRNA synthetase, putative (Trypanosoma cruzi (strain CL Brener)). The assay is described as follows: Trypanosoma cruzi tyrosyl tRNA synthetase (TcYRS) SOP. It counts as functional. The conditions noted are these: 30 µM.
For assay [9], the target named is Chromo domain-containing protein 1 (Saccharomyces cerevisiae (strain ATCC 204508 / S288c) (Baker's yeast)) (UniProt P32657). The assay is described as follows: ScCHD-1 Enzyme Inhibition Assay. Further: in the data most compounds retested in dose-response had high values. It counts as functional. The conditions noted are these: 30 µM.
Chain of Chromo domain-containing protein 1 (Saccharomyces cerevisiae (strain ATCC 204508 / S288c) (Baker's yeast)) (P32657 whole entry, the tested form may be a part): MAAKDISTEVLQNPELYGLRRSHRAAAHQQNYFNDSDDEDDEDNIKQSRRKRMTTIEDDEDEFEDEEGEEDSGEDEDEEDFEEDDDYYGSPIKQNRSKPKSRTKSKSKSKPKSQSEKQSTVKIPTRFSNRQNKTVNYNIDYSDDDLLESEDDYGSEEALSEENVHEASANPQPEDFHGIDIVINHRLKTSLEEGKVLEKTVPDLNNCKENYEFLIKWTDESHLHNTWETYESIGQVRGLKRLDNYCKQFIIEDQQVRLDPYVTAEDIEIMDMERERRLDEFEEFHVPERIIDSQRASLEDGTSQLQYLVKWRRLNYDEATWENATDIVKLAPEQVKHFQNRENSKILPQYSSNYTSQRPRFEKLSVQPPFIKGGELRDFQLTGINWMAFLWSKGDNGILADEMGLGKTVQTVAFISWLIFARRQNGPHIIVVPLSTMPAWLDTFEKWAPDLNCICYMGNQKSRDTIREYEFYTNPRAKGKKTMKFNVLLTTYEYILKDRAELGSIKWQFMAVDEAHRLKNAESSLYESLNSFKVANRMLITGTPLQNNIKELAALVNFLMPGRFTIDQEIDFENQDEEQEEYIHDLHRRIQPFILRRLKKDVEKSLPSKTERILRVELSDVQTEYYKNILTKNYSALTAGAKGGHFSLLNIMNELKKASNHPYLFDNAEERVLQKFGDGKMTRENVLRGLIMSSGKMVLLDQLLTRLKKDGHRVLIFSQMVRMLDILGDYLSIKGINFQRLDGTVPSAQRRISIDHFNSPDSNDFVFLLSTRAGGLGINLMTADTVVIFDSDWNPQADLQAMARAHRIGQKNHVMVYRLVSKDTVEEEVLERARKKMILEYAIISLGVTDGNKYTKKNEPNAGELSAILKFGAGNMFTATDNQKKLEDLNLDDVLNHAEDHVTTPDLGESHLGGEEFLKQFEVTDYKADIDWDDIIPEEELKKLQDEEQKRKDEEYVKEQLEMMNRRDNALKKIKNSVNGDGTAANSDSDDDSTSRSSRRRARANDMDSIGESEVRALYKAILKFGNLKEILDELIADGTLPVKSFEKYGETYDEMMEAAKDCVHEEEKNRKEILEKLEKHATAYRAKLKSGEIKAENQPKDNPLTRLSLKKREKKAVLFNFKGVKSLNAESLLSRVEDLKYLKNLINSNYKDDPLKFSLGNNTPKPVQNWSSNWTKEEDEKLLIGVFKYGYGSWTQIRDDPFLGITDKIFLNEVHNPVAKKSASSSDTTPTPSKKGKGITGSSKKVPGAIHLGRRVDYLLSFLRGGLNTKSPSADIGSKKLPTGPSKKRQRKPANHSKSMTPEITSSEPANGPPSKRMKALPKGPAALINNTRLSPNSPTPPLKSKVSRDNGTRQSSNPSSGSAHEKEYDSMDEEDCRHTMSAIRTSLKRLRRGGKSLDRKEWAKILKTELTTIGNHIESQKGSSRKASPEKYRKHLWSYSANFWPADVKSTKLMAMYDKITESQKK

For some assays here: Measured potencies and affinities stand elsewhere.

Chain of Protein translocase subunit SecA (Escherichia coli (strain K12)) (P10408 whole entry): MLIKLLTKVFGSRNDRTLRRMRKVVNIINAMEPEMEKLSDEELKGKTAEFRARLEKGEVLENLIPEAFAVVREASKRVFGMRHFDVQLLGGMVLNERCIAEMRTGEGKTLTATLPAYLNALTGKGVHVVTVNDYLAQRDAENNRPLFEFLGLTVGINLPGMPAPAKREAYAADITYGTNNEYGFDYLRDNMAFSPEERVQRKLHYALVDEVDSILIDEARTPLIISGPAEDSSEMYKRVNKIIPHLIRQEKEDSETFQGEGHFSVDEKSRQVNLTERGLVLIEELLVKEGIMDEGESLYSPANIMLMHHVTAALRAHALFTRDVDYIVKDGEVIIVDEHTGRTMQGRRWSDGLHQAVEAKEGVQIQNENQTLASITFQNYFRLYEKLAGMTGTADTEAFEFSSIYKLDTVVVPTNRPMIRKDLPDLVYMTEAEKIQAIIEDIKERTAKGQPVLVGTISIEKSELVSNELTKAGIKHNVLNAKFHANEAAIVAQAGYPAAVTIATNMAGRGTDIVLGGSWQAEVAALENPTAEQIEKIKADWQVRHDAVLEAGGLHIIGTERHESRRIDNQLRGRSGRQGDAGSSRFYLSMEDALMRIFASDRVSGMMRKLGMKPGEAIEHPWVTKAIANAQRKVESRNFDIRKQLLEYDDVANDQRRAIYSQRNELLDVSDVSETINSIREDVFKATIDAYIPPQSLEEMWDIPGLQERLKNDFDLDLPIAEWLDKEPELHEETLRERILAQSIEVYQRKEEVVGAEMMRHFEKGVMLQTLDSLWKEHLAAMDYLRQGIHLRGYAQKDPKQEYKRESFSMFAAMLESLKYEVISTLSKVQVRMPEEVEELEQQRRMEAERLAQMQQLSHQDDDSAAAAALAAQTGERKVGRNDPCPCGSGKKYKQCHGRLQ

Take `c1nc2c(c(C3CC3)n1)CCN(Cc1ccoc1)CC2`: the Percent Effect in assay [1] is 0.0846%; in assay [2], 19.2%; in [3], -4.87%; in assay [4], 5.4%; in the assay on Trypanosoma cruzi, 5.56%; in [5], -0.798%. The Percent Effect in [6] is 6.59%; in the assay listed under Homo sapiens, 5.88%; in assay [7] it was 8.33%; in assay [8], 23.5%; in assay [9], -3.03%.
For `O=C(c1ccc[nH]1)N1C[C@H]2CC[C@@H]1CN(c1ncccn1)C2`, the Percent Effect in assay [1] was -5.19%; in assay [2], 5.2%; in assay [3], 7.19%; in [4], 11.1%; in the assay with Trypanosoma cruzi, 2.26%; in assay [5], -9.65%. Also, the Percent Effect was 6.49% in assay [6]; -14.3% in the assay listed under Homo sapiens; 6.45% in assay [7]; 13.6% in assay [8]; -0.0272% in assay [9].
Consider `Cc1cnccc1CN1C[C@@H](O)[C@H](Oc2ccccc2)C1`, for which the Percent Effect in assay [1] is 4.34%; in [2], -4.05%; in assay [3], 6.12%; in assay [4], 0.247%; in the assay with Trypanosoma cruzi it was 0.593%; in assay [5], 3.02%. Moreover, the Percent Effect was 3.28% in assay [6]; 11.6% in the assay filed under Homo sapiens; 2.15% in [7]; -1.3% in assay [8]; -12.9% in assay [9].
For the molecule `COC(=O)c1cccn1C1CCN(C(=O)c2cc(C)ccc2O)CC1`, the Percent Effect in [1] was -8.92%; in [2] it was 18.2%; in assay [3], 3.73%; in [4], -0.853%; in the assay on Trypanosoma cruzi, -7.12%; in [5] it was 0.712%. Moreover, the Percent Effect in assay [6] was 6.25%; in the assay filed under Homo sapiens, 38.3%; in [7], 2.91%; in assay [8], 9.76%; in assay [9], -5.74%.
Turning to `COCCOCc1cccc(NC(=O)N2CCCC2c2ccncc2)c1` (stereo not given), the Percent Effect was -2.97% in [1]; 13% in [2]; -3.58% in assay [3]; 1.28% in [4]; -4.02% in the assay with Trypanosoma cruzi; 1.9% in assay [5]. The Percent Effect was 5.09% in assay [6]; 16.9% in the assay listed under Homo sapiens; 6.67% in assay [7]; 7.06% in assay [8]; -20.8% in assay [9].
Consider `CC(C)CCn1[nH]c(CNc2ccccc2)nc1=O`, for which the Percent Effect in assay [1] was -2.4%; in [2] it was 2.63%; in [3], 4.53%; in assay [4] it was 4.24%; in the assay with Trypanosoma cruzi it was -9.06%; in assay [5], 2.37%. Besides, the Percent Effect was determined as 16.2% in [6]; 2.77% in the assay listed under Homo sapiens; 2.13% in [7]; 2.6% in [8]; 4.81% in assay [9].
As to `Cn1cccc1C(=O)N1CCCC2(CCN(CCN3CCCC3)C2=O)C1` (stereo not given), the Percent Effect in assay [1] was -6.99%; in assay [2], 2.6%; in assay [3] it was 0.774%; in assay [4], 9.32%; in the assay on Trypanosoma cruzi, -1.48%; in assay [5], -4.14%. The Percent Effect in assay [6] was 7.65%; in the assay listed under Homo sapiens it was 11.9%; in [7], -2.15%; in [8], -1.24%; in assay [9], 0.981%.
For `CC(C)N(C)C(=O)C1=NOC2(CCN(C(=O)c3ccccn3)C2)C1` (stereo not given), the Percent Effect was 3.88% in assay [1]; 2.74% in assay [2]; -0.462% in [3]; 5.09% in assay [4]; -5.95% in the assay on Trypanosoma cruzi; -3.59% in [5]. The Percent Effect in assay [6] is 17.9%; in the assay listed under Homo sapiens it was 5.05%; in assay [7], 5.21%; in assay [8], 16.1%; in assay [9] it was 2.42%.
For the molecule `COCCCNC(=O)N1CCCC(c2nncn2C)C1` (stereo not given), the Percent Effect is -5.16% in assay [1]; 2.63% in assay [2]; -3.92% in [3]; 8.87% in assay [4]; -3.46% in the assay with Trypanosoma cruzi; 0.36% in assay [5]. Further, the Percent Effect in assay [6] was 7.87%; in the assay listed under Homo sapiens it was 5.55%; in assay [7], 0.493%; in assay [8], -6.17%; in assay [9] it was 2.53%.
As for `CCN1CCC(NC(=O)CN2CCc3c(nc(C4CC4)n3C)C2)CC1`, the Percent Effect in assay [1] is -2.61%; in assay [2], -5.2%; in assay [3], -9.14%; in assay [4] it was 13.3%; with Trypanosoma cruzi, 0.374%; in assay [5], 6.76%. The Percent Effect in assay [6] was -2.37%; in the assay filed under Homo sapiens, -16.3%; in assay [7], 1.94%; in assay [8], 0%; in assay [9], -7.12%.
